DT40 TDP1 CPT = growth inhibition of DT40 Tdp1-/-;hTDP1 cells with camptothecin (screen for TDP1 inhibitors); chicken DT40 Tdp1-/-;hTDP1 cells + 20 nM CPT, ATP luminescence, 48 h; Potency, µM (doses to about 46.2 µM), for inactives: at the top dose activity change, negative = growth inhibition, actives largely listed as inhibitors; 420,000 tested, 12% active; note: nearly all actives have a fitted effect of over 55% in size
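Cell growth measured by CellTiter-Glo luminescence after a minimum 48 h, 37 C compound exposure with 20 nM CPT in Tdp1-knockout DT40 cells stably expressing hTDP1, seeded 400/well; qHTS titration format.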
VP16 counter = counter-screen for ROR gamma inhibitors: Gal4-VP16 reporter; Potency, µM (series often up to 53.6 µM), without a hit: top-dose activity, negative = inhibition, actives largely listed as inhibitors; Drosophila S2 Gal4-VP16 UAS-luciferase, luminescence, 20 h; 310,000 tested, 3.5% active;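 note: Gal4-VP16 expression switched on by copper sulfate through the metallothionein promoter; nearly all actives have a fitted effect of over 50% in size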
ELG1 repair inh = blocks ELG1-dependent DNA repair in HEK293T cells | HEK293T ELG1-luciferase reporter, luminescence, 16 h; DNA damage induced by 5-fluorouridine | Potency, µM (highest dose often 46.1 µM), for inactives: top-dose activity change, negative = inhibition, usual class: inhibitors | 330,000 tested, 2.3% active; note: nearly all actives have a fitted effect of over 55% in size
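Luminescence from the luciferase reporter, measured 30 min after ONE-Glo reagent at room temperature, was the read-out. Beforehand, 2,000 cells per well were exposed for 16 hr at 37 °C to 5-fluorouridine together with compound or vehicle.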
TDP1 cell noCPT = qHTS for Inhibitors of human tyrosyl-DNA phosphodiesterase 1 (TDP1): qHTS in cells in absence of CPT. DT40 Tdp1-/- hTDP1 cells, no CPT, ATP luminescence, 48 h. Potency, µM (series often up to 46.2 µM), for inactives: at the highest dose activity change, negative = growth inhibition, actives largely listed as inhibitors. 420,000 tested, 15% active. AID 686978, 2013; note: nearly all actives have a fitted effect of over 55% in size
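Growth kinetics read by CellTiter-Glo luminescence after ≥48 hr at 37 °C. Cells: DT40 Tdp1-/- stably carrying human TDP1, 400 per well, compound exposure in the absence of CPT (DMSO vehicle).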
ALOX12 inh = inhibitors of human 12S-lipoxygenase ALOX12. P18054. purified 12hLO, xylenol orange hydroperoxide absorbance. Potency, µM (titrated, usually from 108 µM), without a hit: at the top dose activity change, negative = inhibition, usual class: inhibitors. 580,000 tested, 1.1% active. AID 1671190
Target sequence (P18054 whole entry, looked up): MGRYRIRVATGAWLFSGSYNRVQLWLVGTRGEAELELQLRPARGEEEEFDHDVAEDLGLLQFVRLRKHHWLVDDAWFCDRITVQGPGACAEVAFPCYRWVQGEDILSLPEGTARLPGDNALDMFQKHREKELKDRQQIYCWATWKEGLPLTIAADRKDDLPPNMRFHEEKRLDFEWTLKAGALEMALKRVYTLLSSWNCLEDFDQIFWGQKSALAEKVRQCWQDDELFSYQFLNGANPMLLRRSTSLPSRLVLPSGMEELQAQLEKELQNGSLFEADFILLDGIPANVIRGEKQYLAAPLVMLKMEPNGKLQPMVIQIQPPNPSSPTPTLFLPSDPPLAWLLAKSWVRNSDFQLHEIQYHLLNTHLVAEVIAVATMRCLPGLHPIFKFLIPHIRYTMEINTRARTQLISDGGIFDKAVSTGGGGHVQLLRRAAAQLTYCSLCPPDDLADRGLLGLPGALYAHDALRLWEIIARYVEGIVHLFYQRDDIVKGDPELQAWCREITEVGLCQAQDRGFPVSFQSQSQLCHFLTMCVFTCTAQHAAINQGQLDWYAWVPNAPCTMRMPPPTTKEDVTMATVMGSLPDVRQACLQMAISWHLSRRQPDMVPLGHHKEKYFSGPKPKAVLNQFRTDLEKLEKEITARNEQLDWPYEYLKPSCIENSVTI
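Purified human 12hLO at 150 nM in 25 mM Hepes, 0.01% Triton X-100, pH 7.0, preincubated 15 min at room temperature with compound. Reaction started with 40 uM arachidonic acid, 30 min at room temperature. Hydroperoxide measured by Fe-xylenol orange, 573/405 nm absorbance ratio.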
RORgamma inh = inhibitors of mouse ROR gamma transcriptional activity; Potency, µM (series often up to 53.6 µM), for inactives: at the highest dose activity change, negative = inhibition, usual class: inhibitors; 310,000 tested, 5.4% active; Drosophila S2 Gal4-RORgamma UAS-luciferase reporter, 20 h; AID 2551; note: nearly all actives have a fitted effect of over 60% in size
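Drosophila S2 cells stably expressing Gal4-DBD/mouse RORγ fusion under metallothionein promoter plus UAS-luciferase; compound 1 h, then 700 uM CuSO4 induction for 20 h at ambient temperature; inhibition read as reduced luminescence.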
Numbers without * were called inactive; ? = inconclusive; nt = no result shown; [ ] = another dose, or the depositor's remark. Hits are enriched below; roughly 15% of the tested compounds scored in any of these assays. Calls come from the whole dose curve; as a rule, active = well fitted curve in the direction sought with a large enough effect; inconclusive = small, poorly fitted or top-dose-only effect, or another doubt; inactive = no such curve, though single readings can be large; an effect the other way counts as inactive or inconclusive. % is set by controls: 0 for no effect and ±100 for the full control effect; potency is the fitted concentration of half-maximal effect.

SMILES	DT40 TDP1 CPT	VP16 counter	ELG1 repair inh	TDP1 cell noCPT	ALOX12 inh	RORgamma inh
CCc1nc2ccc(C(=O)NCc3ccc4c(c3)OCO4)cn2c1N(C)Cc1ccc(OC)cc1	18.4µM*	nt	nt	23.1µM*	14.9%	nt
Cc1ccccc1NC(=O)CCC(=O)OCC(=O)c1ccc(-c2ccccc2)cc1	?	10µM*	?	-13.3%	-5.4%	7.94µM*
CC1CCN(c2ccc3nnc(CCC(=O)N4CCN(c5ccccc5F)CC4)n3n2)CC1	23.1µM*	-6.9%	?	14.6µM*	-14.3%	-10.2%
COCCN1CCCCCC(O)c2cc(C(=O)NCc3ccc(N4CCC(C)CC4)cc3)ccc21 (configuration not stated)	nt	nt	nt	nt	10.6%	nt
COc1ccc(NC(=O)Cc2cnc(-n3cccc3)s2)c(OC)c1	nt	nt	nt	nt	6.4%	nt
COc1ccc(-c2cc(=O)oc3cc(O)ccc23)cc1	?	-7.1%	?	7.31µM*	-4.1%	26.0%
CC(C)c1noc(CCC(=O)NC(C)c2ccccn2)n1 (configuration not stated)	nt	nt	nt	nt	32.2%	nt
COc1ccc(-c2nc3c(c(=O)[nH]2)CCN(S(=O)(=O)c2cccc4cccnc24)C3)cc1	nt	nt	nt	nt	32.8%	nt
C[C@H]1CCCN1C(=O)c1nnc(COc2ccccc2)n1-c1ccccc1	nt	nt	nt	nt	59.9%[176 µM]	nt
O=C(COc1ccc(Cl)cc1)N/N=C/c1cccc2cccnc12	?	10µM*	?	18.4µM*	1.9%	12.6µM*
COc1ccc(OC)c(NC(=O)c2c(NCc3ccc(C)o3)sc3c2CCCCC3)c1	6.51µM*	nt	nt	7.31µM*	?	nt
O=c1[nH]c2ccc(Cl)cc2c(-c2ccccc2)c1SC(=S)N1CCOCC1	?	4.47µM*	-19.3%	?	0.0%	1µM*
Cc1ccsc1C(=O)N1CCN(C(=O)c2nnn3c2COC(c2ccc(Cl)cc2)C3)CC1 (configuration not stated)	nt	nt	nt	nt	14.1%	nt
CC(=O)Nc1ccc(Oc2nc(C(F)(F)F)nc3ccccc23)cc1	1.2%	-3.5%	0.6%	-13.0%	1.3%	10.6%
CCCN1CNC(=S)N(c2ccc(C(=O)OCC)cc2)C1	-0.7%	-9.9%	13.1%	4.1%	0.3%	-34.5%
Cc1cc(NC(=O)C(C)Sc2nccn2-c2ccc(Cl)cc2)no1 (configuration not stated)	nt	nt	nt	nt	-0.6%	nt
COc1cccc(C(=O)Nc2cccc(C(=O)OCc3cc(=O)n4c5c(sc4n3)CCCC5)c2)c1	?	nt	nt	18.4µM*	-8.6%	nt
Cc1ccc(C)c(N2N=C(C(=O)Nc3ccccc3N3CCCC3)CCC2=O)c1	?	-17.9%	?	20.6µM*	-0.9%	-4.8%
CC(=O)C(C(=O)Nc1c(C)cccc1C)N(Cc1ccco1)C(=O)C(=O)c1ccccc1 (configuration not stated)	nt	nt	nt	nt	-20.3%	nt
CCN(CC)S(=O)(=O)c1cccc(-c2nnc(SCC(=O)c3cc(C)n(C)c3C)o2)c1	20.6µM*	3.0%	?	20.6µM*	16.3%	1.8%[10 µM]
CC(=O)Nc1ccc(NC(=O)CSc2ncc(C(=O)Nc3ccccc3)c(=O)n2C)cc1	20.6µM*	nt	?	20.6µM*	-30.0%	nt
Cc1cccc(N=Cc2ccccc2[N+](=O)[O-])c1	nt	nt	nt	nt	7.2%	nt
COCCN1C[C@H]2CN(C(=O)C3CC3)CCN2C1=O	nt	nt	nt	nt	34.8%[176 µM]	nt
CCN(CC)S(=O)(=O)c1cccc(NC(=O)c2ccc(Br)cc2)c1	?	-12.1%	?	20.6µM*	-14.6%	?

Assay outcomes deposited in PubChem by National Center for Advancing Translational Sciences (NCATS).
